We go through 20 molecules from PubChem BioAssay.

A number with no mark means an inactive call. For some of these results: Entries with a potency or affinity are not part of this list. The source made the active and inactive calls. Unless noted, the rule behind the calls is not given here.

A short description of experiment [1]: antimalarial activity against Dd2 strain (AID 2302;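 active = growth inhibition above 50% at the single 2 µM test dose, taken to imply half-maximal potency below 2 µM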;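 note: 0% = DMSO untreated growth and 100% = chloroquine plus artemisinin killed control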). The following applies: P. falciparum Dd2 in RBCs, LDH growth readout, 72 h; at 2 µM; active compounds read high.
Experiment [2] in a line: HepG2 cytotoxicity, primary screen, cytotoxicity control for P. falciparum antimalarial project, cell-based, ATP luminescence (AID 2303;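 active = inhibition above 50%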;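 note: 0% = DMSO wells and 100% = digitonin-killed cells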). Particulars: HepG2 viability, 24-48 h, at 10 µM, active compounds read high.
The target in experiment [3] is L-lactate dehydrogenase (Plasmodium falciparum (isolate CDC / Honduras)) (UniProt Q27743). Kind of experiment: PfLDH activity inhibition – cell lysate, 3D7 strain, counter-screen for P. falciparum growth inhibition project (AID 2304).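 Note: 0% = vehicle and 100% = reference inhibitor.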 Particulars: P. falciparum 3D7 crude extract, LDH APAD/NBT absorbance; at 2 µM; active compounds read high. For orientation: A counterscreen serves to expose hits that act by an unwanted route or on another target.

Experiment [4] is described as follows: inhibition of 3D7 malaria parasite growth – strain 3D7 (AID 2306).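 Note: 0% = DMSO wells and 100% = chloroquine plus artemisinin control wells.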 The following applies: P. falciparum 3D7 erythrocytic growth, LDH absorbance, 72 h; at 2 µM; active compounds read high.
Experiment [5] concerns the target Calcium-dependent protein kinase 1 (Plasmodium falciparum (isolate 3D7)) (UniProt P62344). Kind of experiment: PfCDPK1 kinase inhibitors, biochemical, TCAMS library (AID 1159585; cut-off not given, nearly all actives have IC50 up to about 0.98 µM;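 note: inhibitors leave more ATP so luminescence rises with inhibition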). The following applies: recombinant PfCDPK1, Kinase-Glo ATP depletion luminescence. On the technique in general: Kinase-Glo measures the ATP left after a reaction by luminescence.
Experiment [6] concerns the target Plasmodium falciparum protein kinase 6 (PK6, PF3D7_1337100) (UniProt Q8IDW1). In words: PfPK6 kinase inhibitors, biochemical, TCAMS library (AID 1159586). Particulars: recombinant PfPK6, Kinase-Glo ATP depletion luminescence.
In experiment [7] the target is Protein kinase 7 (PK7), Plasmodium falciparum 3D7 (PF3D7_0213400) (UniProt Q7YTF7). In words: inhibition of Plasmodium PK7 catalytic activity – biochemical, TCAMS antimalarial set, Kinase-Glo luminescence (AID 1159587). Particulars: recombinant PfPK7, Kinase-Glo ATP depletion luminescence.
Experiment [8] addresses Calcium-dependent protein kinase 4 (Plasmodium falciparum (isolate 3D7)) (UniProt Q8IBS5). In words: PfCDPK4 kinase inhibitors, biochemical, TCAMS library (AID 1159588; cut-off not given, nearly all actives have IC50 up to about 0.91 µM). Particulars: recombinant PfCDPK4, Kinase-Glo ATP depletion luminescence.

Calcium-dependent protein kinase 1 (Plasmodium falciparum (isolate 3D7)), sequence (P62344 whole entry, looked up): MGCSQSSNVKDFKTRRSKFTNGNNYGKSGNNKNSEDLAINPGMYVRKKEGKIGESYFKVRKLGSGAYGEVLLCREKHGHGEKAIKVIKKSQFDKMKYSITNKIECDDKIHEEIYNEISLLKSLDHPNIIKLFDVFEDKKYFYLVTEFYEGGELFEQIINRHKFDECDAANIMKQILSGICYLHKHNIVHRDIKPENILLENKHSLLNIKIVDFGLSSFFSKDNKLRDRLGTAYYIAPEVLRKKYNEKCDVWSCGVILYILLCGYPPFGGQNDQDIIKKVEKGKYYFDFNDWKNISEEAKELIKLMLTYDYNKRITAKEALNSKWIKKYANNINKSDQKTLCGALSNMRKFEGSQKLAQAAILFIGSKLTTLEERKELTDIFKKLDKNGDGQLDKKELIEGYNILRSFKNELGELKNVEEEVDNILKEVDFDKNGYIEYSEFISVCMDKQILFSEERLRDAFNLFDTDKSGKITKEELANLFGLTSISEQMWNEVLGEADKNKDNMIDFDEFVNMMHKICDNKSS
Plasmodium falciparum protein kinase 6 (PK6, PF3D7_1337100), sequence (Q8IDW1 1-305): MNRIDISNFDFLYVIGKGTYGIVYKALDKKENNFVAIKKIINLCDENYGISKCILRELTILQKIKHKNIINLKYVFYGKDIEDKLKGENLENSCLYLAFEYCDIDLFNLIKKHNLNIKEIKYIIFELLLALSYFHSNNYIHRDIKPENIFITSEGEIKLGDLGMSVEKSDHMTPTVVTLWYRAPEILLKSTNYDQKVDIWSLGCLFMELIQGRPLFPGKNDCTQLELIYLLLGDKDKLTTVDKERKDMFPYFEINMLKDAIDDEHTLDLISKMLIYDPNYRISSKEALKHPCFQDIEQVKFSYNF
Calcium-dependent protein kinase 4 (Plasmodium falciparum (isolate 3D7)), sequence (Q8IBS5 whole entry, looked up): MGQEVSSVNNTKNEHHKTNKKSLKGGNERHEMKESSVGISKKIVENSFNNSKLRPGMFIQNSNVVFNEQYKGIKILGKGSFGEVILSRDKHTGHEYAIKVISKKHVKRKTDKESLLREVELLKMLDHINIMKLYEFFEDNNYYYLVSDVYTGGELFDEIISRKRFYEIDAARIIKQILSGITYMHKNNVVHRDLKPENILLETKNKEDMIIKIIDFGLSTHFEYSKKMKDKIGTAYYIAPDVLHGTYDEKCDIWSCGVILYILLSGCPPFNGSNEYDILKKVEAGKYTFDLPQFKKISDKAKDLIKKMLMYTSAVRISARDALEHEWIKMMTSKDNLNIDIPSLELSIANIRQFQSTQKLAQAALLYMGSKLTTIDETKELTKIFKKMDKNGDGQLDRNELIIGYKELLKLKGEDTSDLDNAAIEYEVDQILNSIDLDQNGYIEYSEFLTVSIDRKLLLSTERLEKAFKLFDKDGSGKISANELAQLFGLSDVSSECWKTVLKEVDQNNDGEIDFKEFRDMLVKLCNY
L-lactate dehydrogenase (Plasmodium falciparum (isolate CDC / Honduras)), sequence (Q27743 whole entry, looked up): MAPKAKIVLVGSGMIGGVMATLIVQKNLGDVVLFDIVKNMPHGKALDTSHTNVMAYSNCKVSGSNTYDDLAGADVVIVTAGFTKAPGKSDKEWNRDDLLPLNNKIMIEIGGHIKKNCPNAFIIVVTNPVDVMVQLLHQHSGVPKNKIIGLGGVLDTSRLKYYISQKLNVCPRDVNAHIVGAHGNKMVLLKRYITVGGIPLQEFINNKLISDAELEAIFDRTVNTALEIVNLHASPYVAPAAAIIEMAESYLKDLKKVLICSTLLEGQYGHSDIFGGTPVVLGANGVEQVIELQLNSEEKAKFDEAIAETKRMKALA
Protein kinase 7 (PK7), Plasmodium falciparum 3D7 (PF3D7_0213400), sequence (Q7YTF7 1-343): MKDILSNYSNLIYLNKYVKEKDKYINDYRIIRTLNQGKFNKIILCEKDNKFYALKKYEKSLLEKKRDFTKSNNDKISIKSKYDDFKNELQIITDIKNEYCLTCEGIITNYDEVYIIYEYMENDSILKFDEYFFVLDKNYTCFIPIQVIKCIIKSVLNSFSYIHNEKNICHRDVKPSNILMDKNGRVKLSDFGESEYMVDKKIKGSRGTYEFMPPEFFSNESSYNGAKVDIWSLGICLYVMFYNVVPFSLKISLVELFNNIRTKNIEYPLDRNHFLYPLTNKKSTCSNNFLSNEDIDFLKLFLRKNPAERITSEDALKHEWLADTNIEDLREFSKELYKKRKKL

Consider `CS(=O)(=O)NCCCNCc1ccc(-c2cccc(-c3nc4ccc(F)cc4[nH]3)c2)cc1`, for which the growth inhibition in experiment [1] was 1%; in experiment [4], 98% (active). Besides, the results for the inhibition in experiment [2] and in experiment [3] were 15% and 5%, respectively. The outcome in experiment [5], in experiment [6], in experiment [7] and in experiment [8] was inactive.

For `O=C(N[C@@H](CC1CCCCC1)C(=O)NCCc1ccc(Cl)c(Cl)c1)c1ccc(O)c(-c2ccc(Cl)c(Cl)c2)c1`, the growth inhibition in experiment [1] was 99% (active); in experiment [4] it was 100% (active). The inhibition in experiment [2] was -11%; in experiment [3], -2%. In addition, the result in experiment [5], in experiment [6], in experiment [7] and in experiment [8] was inactive.

Turning to `CCOc1cc2ncnc(Nc3cc(Cl)c(Cl)c(Cl)c3)c2cc1OCC`, the growth inhibition in experiment [1] was 98% (active); in experiment [4], 102% (active). The values for the inhibition in experiment [2] and in experiment [3] were 11% and -3%, respectively. The outcome in experiment [5], in experiment [6], in experiment [7] and in experiment [8] was inactive.

For `C[C@H](O)[C@@](C)(CO)NCc1ccc2c3c(cccc13)-c1ccccc1-2`, the growth inhibition in experiment [1] was 85% (active); in experiment [4] it was 95% (active). For the same molecule, the inhibition was 81% (active) in experiment [2] and -2% in experiment [3]. The outcome in experiment [5], in experiment [6], in experiment [7] and in experiment [8] was inactive.

For the molecule `COC(=O)c1cccc(CNCc2ccc(-c3cccc(-c4nc5ccccc5[nH]4)c3)cc2)c1`, the growth inhibition in experiment [1] is 46%; in experiment [4], 101% (active). Also, the inhibition in experiment [2] is 5%; in experiment [3], -3%. For the same molecule, the result in experiment [5], in experiment [6], in experiment [7] and in experiment [8] was inactive.

Consider `CN(C)CCNCc1ncsc1-c1ccc2c(Nc3ccc(F)cc3Cl)ccnc2c1`, for which the growth inhibition is 95% (active) in experiment [1] and 100% (active) in experiment [4]. For the same molecule, the inhibition is -1% in experiment [2] and 0% in experiment [3]. In addition, the result in experiment [5], in experiment [6], in experiment [7] and in experiment [8] was inactive.

As to `Cn1cc(-c2ccccc2C(=O)O)c(=O)c2cc(Cl)ccc21`, the growth inhibition in experiment [1] was -4%; in experiment [4] it was 89% (active). Also, the inhibition in experiment [2] was 16%; in experiment [3] it was -1%. Moreover, the result in experiment [5], in experiment [6], in experiment [7] and in experiment [8] was inactive.

`COc1ccc2ncc(F)c([C@H](O)CN3CCC(NCc4ccc5c(c4)OCCO5)CC3)c2c1`: the growth inhibition in experiment [1] was 99% (active); in experiment [4], 102% (active). Further, the inhibition in experiment [2] was 1%; in experiment [3] it was -5%. The outcome in experiment [5], in experiment [6], in experiment [7] and in experiment [8] was inactive.

As for `N#Cc1ccc(-c2ccc(C(=O)Nc3ccc4c(c3)CCN(C3CCC3)CC4)nc2)cn1`, the growth inhibition in experiment [1] is 15%; in experiment [4], 85% (active). Besides, the inhibition is 24% in experiment [2] and -1% in experiment [3]. Also, the outcome in experiment [5], in experiment [6], in experiment [7] and in experiment [8] was inactive.

Consider `CCOC(=O)c1[nH]c2ccc(F)cc2c1NC(=O)CN1CCN(c2cccc(C(F)(F)F)c2)CC1`, for which the figures for the growth inhibition in experiment [1] and in experiment [4] were 90% (active) and 96% (active), respectively. For the same molecule, the inhibition was 12% in experiment [2] and -2% in experiment [3]. Further, the result in experiment [5], in experiment [6], in experiment [7] and in experiment [8] was inactive.

For the molecule `COC(=O)Nc1nc2cc3c(cc2s1)OCCO3`, the growth inhibition was -1% in experiment [1] and 99% (active) in experiment [4]. Moreover, the inhibition in experiment [2] was -12%; in experiment [3], 1%. The outcome in experiment [5], in experiment [6], in experiment [7] and in experiment [8] was inactive.

Consider `O=C(Nc1cccnc1)c1cn(-c2ccccc2)nc1-c1cccs1`, for which the values for the growth inhibition in experiment [1] and in experiment [4] were 61% (active) and 99% (active), respectively. The results for the inhibition in experiment [2] and in experiment [3] were 3% and -3%, respectively. In addition, the outcome in experiment [5], in experiment [6], in experiment [7] and in experiment [8] was inactive.

Take `Cc1ccc(C)c(NC(=O)NC2CCN(c3ccnc(Nc4ccc(F)cc4)n3)C2)c1` (stereo not given): the growth inhibition was 74% (active) in experiment [1] and 100% (active) in experiment [4]. The inhibition in experiment [2] is -2%; in experiment [3], -3%. The result in experiment [5], in experiment [6], in experiment [7] and in experiment [8] was inactive.

For the molecule `Oc1ccc2[nH]c(-c3ccc(OC(F)(F)F)cc3)nc2c1CNC1CCCC1`, the growth inhibition in experiment [1] was 97% (active); in experiment [4], 99% (active). In addition, the inhibition is 32% in experiment [2] and 0% in experiment [3]. Further, the result in experiment [5], in experiment [6], in experiment [7] and in experiment [8] was inactive.

Regarding `COc1ccc(C2CC(c3cccs3)=NN2C(=O)COc2cccc3c2CCCC3O)cc1OC` (stereo not given), the growth inhibition was 62% (active) in experiment [1] and 93% (active) in experiment [4]. Moreover, the inhibition is 5% in experiment [2] and 3% in experiment [3]. Also, the result in experiment [5], in experiment [6], in experiment [7] and in experiment [8] was inactive.

As to `FC(F)(F)c1ccc2nc(-c3ccc(-c4cccc(CN5CCN(c6ccncc6)CC5)c4)cc3)[nH]c2c1`, the growth inhibition in experiment [1] is 99% (active); in experiment [4], 101% (active). For the same molecule, the values for the inhibition in experiment [2] and in experiment [3] were 82% (active) and 2%, respectively. Also, the result in experiment [5], in experiment [6], in experiment [7] and in experiment [8] was inactive.

As to `c1ccc(CN2CCC(NCc3ccc(-c4cncc5ccccc45)cc3)CC2)cc1`, the growth inhibition in experiment [1] is 19%; in experiment [4] it was 98% (active). For the same molecule, the inhibition in experiment [2] is 21%; in experiment [3], -3%. Besides, the outcome in experiment [5], in experiment [6], in experiment [7] and in experiment [8] was inactive.

`COc1ccccc1C1CN(CCNC(=O)c2ncc(C)[nH]2)Cc2ccccc2O1` (stereo not given): the growth inhibition in experiment [1] was 86% (active); in experiment [4], 90% (active). In addition, the inhibition was 4% in experiment [2] and 0% in experiment [3]. For the same molecule, the result in experiment [5], in experiment [6], in experiment [7] and in experiment [8] was inactive.

In the case of `Oc1c(Br)cc2oc3c(c2c1CNCc1ccccc1)CCCC3`, the growth inhibition in experiment [1] is 74% (active); in experiment [4], 99% (active). The inhibition in experiment [2] is -19%; in experiment [3], 0%. The result in experiment [5], in experiment [6], in experiment [7] and in experiment [8] was inactive.

As for `N#Cc1cc(C(=O)c2cc(Br)ccc2O)cn(-c2cc(Cl)cc(Cl)c2)c1=O`, the growth inhibition in experiment [1] is 35%; in experiment [4] it was 98% (active). The inhibition is 42% in experiment [2] and -5% in experiment [3]. In addition, the outcome in experiment [5], in experiment [6], in experiment [7] and in experiment [8] was inactive.

What is called inhibition is the relative decrease from the control value, in per cent.
